# PubChem BioAssay (Tox21)
# Values without a mark were called inactive. Records with an inconclusive call do not appear. A call without a number means that no potency is given here. The source made the active and inactive calls. Unless noted, the call rests on the fitted dose curve; in most records, active means well fitted curve in the direction sought with a large enough effect in the repeat runs; inconclusive means weak or mixed curves; inactive means no such curve, though single readings can be large; an effect the other way counts as inactive or inconclusive.
# Tests used:
# [1] = qHTS assay for small molecule agonists of the p53 signaling pathway (AID 651631; calls by dose curve; further: nearly all actives have a fitted effect of over 15% in size)
# Outline: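 HCT-116 cells carrying a stable p53 response element–beta-lactamase reporter were plated, rested 5 h at 37 °C, then exposed to compound in DMSO for 16 h at 37 °C; reporter activity was read as FRET substrate fluorescence after 2 h at room temperature.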
# [2] = qHTS assay for small molecules that induce genotoxicity in human embryonic kidney cells expressing luciferase-tagged ATAD5 (AID 651632); further: nearly all actives have a fitted effect of over 15% in size
# Outline: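 DMSO vehicle served as the control. HEK293T reporter cells, 16 hr at 37C, then 30 min Amplite at room temperature; ATAD5 induction is measured as luciferase activity.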
# [3] = qHTS assay for small molecule agonists of the p53 signaling pathway - cell viability (AID 651633; calls by dose curve; further: series mostly up to about 83 µM; nearly all actives have a fitted effect of over 30% in size)
# Outline: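 Viability counter-read: CellTiter-Glo luminescence (30 min, room temperature) in the same p53RE-bla plates. These plates had been exposed to compounds for 16 h at 37 C.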
# [4] = qHTS assay for small molecules that induce genotoxicity in human embryonic kidney cells expressing luciferase-tagged ATAD5 - cell viability (AID 651634; calls by dose curve; further: nearly all actives have a fitted effect of over 25% in size; further: potency means the concentration at half of the fitted maximal effect)
# Outline: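 Here HEK293T cells with the ATAD5 luciferase reporter are incubated with test compounds for 15.5 hr, and cytotoxicity is then gauged by measuring protease activity in live cells using fluorescence.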
# [5] = qHTS assay for small molecule disruptors of the mitochondrial membrane potential - cell viability (AID 720634; calls by dose curve; further: nearly all actives have a fitted effect of over 20% in size; further: potency means the concentration at half of the fitted maximal effect)
# Outline: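 Viability of HepG2 cells is scored from ATP content by luminescence; cells are exposed to compound for 1 hr at 37 C and 5% CO2, then dosed with m-MPI dye before the CellTiter-Glo reagent.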
# [6] = qHTS assay to test for compound auto fluorescence at 590 nm (red) in HepG2 cells (AID 720674)
# Outline: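 We screened compounds on adherent HepG2 cells, incubating them for an hour at 37 C in 5% CO2 before reading emission at 590 nm under 540 nm excitation; values reflect equivalence to Rose Bengal sodium fluorescence.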
# [7] = qHTS assay to test for compound auto fluorescence at 535 nm (green) in HepG2 cells (AID 720675)
# [8] = qHTS assay to test for compound auto fluorescence at 460 nm (blue) in HEK293 cells (AID 720678)
# Outline: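 After cell attachment (4-5 hr, 37C), compounds were pinned onto HEK293 monolayers in 10% dialyzed FBS medium. The blue channel (405/460 nm) was read following overnight culture. Equivalency was calculated against triamterene.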
# [9] = qHTS assay to test for compound auto fluorescence at 590 nm (red) in HEK293 cells (AID 720679)
# Outline: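 Plates of HEK293 cells (10% dialyzed FBS) are treated with 23 nL compound or DMSO vehicle after a 4-5 hr attachment period, incubated overnight at 37C, and read for red fluorescence at 540/590nm.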
# [10] = qHTS assay to test for compound auto fluorescence at 535 nm (green) in HEK293 cells (AID 720680)
# [11] = qHTS assay to test for compound auto fluorescence at 460 nm (blue) in HEK293 cell free culture (AID 720681)
# Outline: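 Blue fluorescence (Ex 405/Em 460 nm, triamterene-equivalent) was read immediately after pin transfer of compound or DMSO into medium (DMEM, 10% FBS) without cells.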
# [12] = qHTS assay to test for compound auto fluorescence at 535 nm (green) in HEK293 cell free culture (AID 720682)
# Outline: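 Read-out: 485/535 nm fluorescence intensity, calibrated against fluorescein. Medium only (DMEM + 10% FBS, no cells); test compound or DMSO vehicle added by pintool before plate reading.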
# [13] = qHTS assay to test for compound auto fluorescence at 590 nm (red) in HEK293 cell free culture (AID 720683)
# Outline: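 Red-channel autofluorescence of compounds in culture medium (DMEM, 10% FBS), no cells, measured at 540/590 nm. Rose Bengal sodium is the reference fluorophore for equivalence.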
# [14] = qHTS assay to test for compound auto fluorescence at 590 nm (red) in HepG2 cell free culture (AID 720684)
# Outline: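 No cells present: MEM + 10% FBS only. Compound pinned in, red label read (540/590 nm). Activity = fluorescence equivalent to Rose Bengal sodium.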
# [15] = qHTS assay to test for compound auto fluorescence at 460 nm (blue) in HepG2 cell free culture (AID 720685)
# Outline: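 Cell-free plates of MEM plus 10% FBS received 23 nL compound or DMSO vehicle; blue-channel (405/460 nm) intensity scored against triamterene as reference fluorophore.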
# [16] = qHTS assay to test for compound auto fluorescence at 535 nm (green) in HepG2 cell free culture (AID 720686)
# [17] = qHTS assay to test for compound auto fluorescence at 460 nm (blue) in HepG2 cells (AID 720687)
# Outline: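 Blue-channel autofluorescence (Ex/Em 405/460 nm, triamterene-equivalent) was measured after 1 hr compound exposure at 37 C, 5% CO2. Cells were HepG2, plated overnight at 37 C in MEM plus 10% FBS.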
# [18] = qHTS assay for small molecule disruptors of the mitochondrial membrane potential (AID 720635); further: potency means the concentration at half of the fitted maximal effect
# Outline: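 Mitochondrial membrane potential tracked with Mito-MPS dye, red aggregates (ex 540/em 590 nm) against green monomers (ex 490/em 535 nm). Compound treatment 1 hr at 37C, dye 30 min in HepG2.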
# [19] = molecular target: Glucocorticoid receptor (Homo sapiens) (UniProt P04150); assay: qHTS assay to identify small molecule antagonists of the glucocorticoid receptor (GR) signaling pathway (AID 720692; active means well fitted inhibition curve with a large enough effect in the signal ratio in the repeat runs, not every such curve was filed as active; the % refers to the signal ratio)
# Outline: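 In a 1536-well cell format, compounds were added 4 h after seeding GR-bla HeLa cells, together with dexamethasone at 5 nM final; reporter activity was measured by FRET-substrate fluorescence following 18 h at 37 C.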
# [20] = molecular target: Glucocorticoid receptor (Homo sapiens) (UniProt P04150); assay: qHTS assay to identify small molecule agonists of the glucocorticoid receptor (GR) signaling pathway (AID 720691; active means well fitted activation curve with a large enough effect in the signal ratio in the repeat runs, not every such curve was filed as active; the % refers to the signal ratio)
# Outline: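 Compounds in DMSO, alongside positive controls, were added to GR-bla HeLa reporter cells and incubated 18 h at 37 C; GRE-driven beta-lactamase was detected by fluorescence after 2 h with FRET substrate at room temperature.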
# Glucocorticoid receptor (Homo sapiens), sequence (P04150 whole entry, looked up): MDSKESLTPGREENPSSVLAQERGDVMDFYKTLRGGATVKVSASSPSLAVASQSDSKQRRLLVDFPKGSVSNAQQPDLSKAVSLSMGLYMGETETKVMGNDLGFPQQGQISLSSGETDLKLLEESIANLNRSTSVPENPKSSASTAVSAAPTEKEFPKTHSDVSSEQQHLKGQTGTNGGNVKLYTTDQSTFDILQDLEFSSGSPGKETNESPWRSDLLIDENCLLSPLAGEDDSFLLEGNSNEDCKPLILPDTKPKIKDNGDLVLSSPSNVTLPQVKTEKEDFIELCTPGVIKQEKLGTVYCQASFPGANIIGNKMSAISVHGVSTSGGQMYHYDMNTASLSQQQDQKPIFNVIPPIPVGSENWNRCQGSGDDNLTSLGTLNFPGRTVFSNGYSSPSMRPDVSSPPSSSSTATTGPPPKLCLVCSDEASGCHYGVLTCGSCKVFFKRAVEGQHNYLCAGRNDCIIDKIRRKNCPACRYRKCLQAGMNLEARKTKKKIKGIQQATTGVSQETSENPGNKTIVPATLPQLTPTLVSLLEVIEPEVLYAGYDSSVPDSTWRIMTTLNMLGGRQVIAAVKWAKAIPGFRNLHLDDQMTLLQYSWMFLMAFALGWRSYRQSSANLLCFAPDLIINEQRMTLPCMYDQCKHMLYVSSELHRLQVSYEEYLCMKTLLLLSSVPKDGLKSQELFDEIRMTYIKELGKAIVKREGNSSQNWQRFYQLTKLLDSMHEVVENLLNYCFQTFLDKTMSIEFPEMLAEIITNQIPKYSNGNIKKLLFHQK
Compound,Potency [1],Potency [2],Potency [3],Potency [4],Potency [5],outcome [6],outcome [7],outcome [8],outcome [9],outcome [10],outcome [11],outcome [12],outcome [13],outcome [14],outcome [15],outcome [16],outcome [17],Potency [18],Potency [19],outcome [20]
CCOS(C)(=O)=O,inactive,inactive,inactive,inactive,inactive,inactive,inactive,inactive,inactive,inactive,inactive,inactive,inactive,inactive,inactive,inactive,inactive,–,–,–
C=CCC1([C@H](C)CCC)C(=O)NC(=O)NC1=O,inactive,inactive,inactive,inactive,inactive,inactive,–,inactive,inactive,inactive,inactive,inactive,inactive,inactive,inactive,–,inactive,inactive,inactive,–
COCC(C)N(C(=O)CCl)c1c(C)csc1C (stereo not given),inactive,inactive,inactive,inactive,inactive,inactive,inactive,inactive,inactive,inactive,inactive,inactive,inactive,inactive,inactive,inactive,inactive,inactive,inactive,–
CCOc1nc(F)cc2nc(S(=O)(=O)Nc3c(Cl)cccc3Cl)nn12,inactive,inactive,inactive,inactive,inactive,inactive,–,inactive,inactive,inactive,inactive,inactive,inactive,inactive,inactive,inactive,inactive,inactive,inactive,–
CCN(C)N=O,inactive,inactive,inactive,inactive,inactive,inactive,inactive,inactive,inactive,inactive,inactive,inactive,inactive,inactive,inactive,inactive,inactive,1.9 µM (active),–,–
CCOP(=O)(OCC)SCCSCC,inactive,inactive,inactive,inactive,inactive,inactive,inactive,inactive,inactive,inactive,inactive,inactive,inactive,inactive,inactive,–,inactive,inactive,–,–
CC1CC(CC2CCC(N)C(C)C2)CCC1N (stereo not given),inactive,inactive,–,inactive,inactive,inactive,inactive,inactive,inactive,inactive,inactive,inactive,inactive,–,inactive,inactive,inactive,inactive,inactive,–
C=CCCl,inactive,inactive,inactive,inactive,inactive,–,inactive,inactive,inactive,inactive,inactive,inactive,inactive,inactive,inactive,inactive,inactive,–,–,inactive
CC[C@H]1C[C@H]2[C@@H]3CCC4=CC(=O)CC[C@@H]4[C@H]3CC[C@]2(C)[C@H]1O,inactive,inactive,–,inactive,inactive,inactive,inactive,inactive,inactive,inactive,inactive,inactive,inactive,inactive,inactive,–,inactive,–,–,–
O=S1(=O)OC(c2cc(Br)c(O)c(Br)c2)(c2cc(Br)c(O)c(Br)c2)c2ccccc21,inactive,inactive,–,25 µM (active),28.1 µM (active),–,inactive,inactive,inactive,inactive,inactive,inactive,inactive,inactive,inactive,–,inactive,–,inactive,–
CCCCc1c(C)nc(NCC)nc1OS(=O)(=O)N(C)C,inactive,inactive,inactive,inactive,–,inactive,inactive,inactive,inactive,inactive,inactive,inactive,inactive,inactive,inactive,–,inactive,21.7 µM (active),–,inactive
COP(=S)(OC)Oc1ccc([N+](=O)[O-])cc1Cl,inactive,inactive,inactive,–,–,inactive,inactive,inactive,inactive,inactive,inactive,inactive,inactive,inactive,inactive,inactive,inactive,24.3 µM (active),inactive,inactive
CC(Cl)C(C)Cl (stereo not given),inactive,inactive,inactive,inactive,inactive,–,inactive,inactive,inactive,inactive,inactive,inactive,inactive,–,inactive,inactive,inactive,–,inactive,–
CCOc1ccc(C(C)(C)COCc2cccc(Oc3ccccc3)c2)cc1,inactive,inactive,inactive,inactive,inactive,inactive,–,inactive,inactive,inactive,inactive,inactive,inactive,inactive,inactive,inactive,inactive,–,inactive,–
C=CC(=O)OC(C)(C)C,inactive,inactive,inactive,inactive,–,inactive,inactive,inactive,inactive,inactive,inactive,inactive,inactive,inactive,inactive,inactive,inactive,–,inactive,–
COc1cc(Cl)c(OC)cc1Cl,inactive,inactive,–,inactive,inactive,inactive,inactive,inactive,inactive,inactive,inactive,inactive,inactive,inactive,inactive,inactive,inactive,–,inactive,inactive
O=C(O)COc1ccc(Cl)cc1,inactive,inactive,inactive,inactive,inactive,inactive,inactive,inactive,inactive,inactive,inactive,inactive,inactive,inactive,inactive,–,inactive,–,inactive,–
